Results filed as inconclusive are left out. The source made the active and inactive calls. Unless noted, cut-off not given; nearly all actives show AC50 up to about 26 µM.
Experiments:
[1] = biological target: Mitogen-activated protein kinase 7 (Homo sapiens) (UniProt Q13164); assay: ERK5 transactivation activators in reporter cells, primary screen, cell-based, HTS (AID 1508626;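 active means luciferase signal above three times the same-plate solvent-only control wells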;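 further: luciferase driven by Gal4-ERK5 fusion binding five Gal4 sites before minimal TATA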); conditions: HeLa Gal4-ERK5 transactivation, 18 h, at 5 µM, stronger effect = higher value
Chain of Mitogen-activated protein kinase 7 (Homo sapiens) (Q13164 whole entry, looked up, the tested form may be a part): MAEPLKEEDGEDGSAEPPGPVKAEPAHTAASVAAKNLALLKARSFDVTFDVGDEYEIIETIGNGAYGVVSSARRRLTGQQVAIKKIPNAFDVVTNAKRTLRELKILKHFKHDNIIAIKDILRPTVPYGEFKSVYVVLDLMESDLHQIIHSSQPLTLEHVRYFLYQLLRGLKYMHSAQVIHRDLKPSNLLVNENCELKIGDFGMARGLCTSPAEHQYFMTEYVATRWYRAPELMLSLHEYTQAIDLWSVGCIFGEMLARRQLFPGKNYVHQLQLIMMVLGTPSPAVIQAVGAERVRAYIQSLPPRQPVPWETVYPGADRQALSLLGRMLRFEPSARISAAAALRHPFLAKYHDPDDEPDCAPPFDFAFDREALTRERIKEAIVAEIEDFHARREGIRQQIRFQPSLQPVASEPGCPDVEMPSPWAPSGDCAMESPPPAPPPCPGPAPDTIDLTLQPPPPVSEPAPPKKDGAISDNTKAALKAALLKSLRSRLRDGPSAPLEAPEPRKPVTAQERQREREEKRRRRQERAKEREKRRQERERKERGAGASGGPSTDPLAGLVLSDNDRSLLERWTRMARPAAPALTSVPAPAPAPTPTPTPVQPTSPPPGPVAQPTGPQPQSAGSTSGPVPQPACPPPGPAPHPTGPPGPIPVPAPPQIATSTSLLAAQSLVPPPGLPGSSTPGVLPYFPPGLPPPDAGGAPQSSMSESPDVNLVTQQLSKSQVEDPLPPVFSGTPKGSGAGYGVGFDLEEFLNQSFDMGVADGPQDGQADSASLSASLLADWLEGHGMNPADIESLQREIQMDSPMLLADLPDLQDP

[2] = growth inhibition of DIPG glioma cells, dose response, cell-based, SU-DIPG-IV, MIPE4.0, CellTiter-Glo, qHTS (AID 1347063; cut-off not given, nearly all actives have AC50 up to about 30 µM;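 further: compound exposure lasted 48 hours before the viability readout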); conditions: SU-DIPG-IV viability, CellTiter-Glo ATP luminescence
[3] = growth inhibition of DIPG glioma cells, dose response, cell-based, SU-DIPG-XIII, MIPE5.0, CellTiter-Glo, qHTS (AID 1347064; cut-off not given, nearly all actives have AC50 up to about 23 µM;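 on AC50: cells exposed to compound for 48 hours before the viability read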); conditions: SU-DIPG-XIII viability, CellTiter-Glo ATP luminescence
[4] = viability loss in pontine glioma line – cell-based, SU-DIPG-XXV, MIPE5.0, CellTiter-Glo, qHTS, dose response (AID 1347065); conditions: CellTiter-Glo ATP luminescence;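 further: cells exposed to compound for 48 hours before ATP readout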
[5] = SU-DIPG-VI glioma cell viability, MIPE4.0 library, CellTiter-Glo luminescence, qHTS (AID 1347066; cut-off not given, nearly all actives have AC50 up to about 30 µM;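 further: cells exposed to compound for 48 hours before readout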); conditions: CellTiter-Glo ATP luminescence
[6] = JHH-DIPG-1 glioma cell viability, MIPE5.0 library, CellTiter-Glo luminescence, qHTS (AID 1347067); conditions: JHH-DIPG-1 glioma viability, CellTiter-Glo ATP luminescence;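 further: cells exposed to compound for 48 hours before readout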
[7] = modifiers of HSF1 nuclear foci, imaging, Selleck Cancer Library (AID 1347162; in the data active means plate-normalised HSF1 focus index below about 0.46); conditions: human cells, at 10 µM; SSMD: measured here: HSF1 foci SSMD mean; cell count: measured here: cell number; plate-normalised HSF1 focus index: stronger effect = lower value
[8] = growth inhibition of DIPG glioma cells, dose response, cell-based, SU-DIPG-XIII, MIPE4.0, CellTiter-Glo, qHTS (AID 1347061; cut-off not given, nearly all actives have AC50 up to about 37 µM;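 further: cells exposed to compound for 48 hours before readout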); conditions: SU-DIPG-XIII viability, CellTiter-Glo ATP luminescence
[9] = inhibitors of Cryptococcus chitosan production, flow cytometry, Cibacron Brilliant Red staining (AID 1347148; call rule not given here;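 further: compound exposure lasted three days at 37 degrees C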); conditions: Cryptococcus neoformans chitosan, stronger effect = lower value; at 10 µM unless noted
[10] = biological target: ATP-dependent translocase ABCB1 (Homo sapiens) (UniProt P08183); assay: MDR1 (ABCB1) efflux transporter inhibition, cell-based (AID 377; in the data active means fluorescence slope change above about 50%); conditions: MDR1-expressing cells, fluorescent substrate accumulation slope; stronger effect = higher value; concentration not given here
Chain of ATP-dependent translocase ABCB1 (Homo sapiens) (P08183 whole entry, looked up): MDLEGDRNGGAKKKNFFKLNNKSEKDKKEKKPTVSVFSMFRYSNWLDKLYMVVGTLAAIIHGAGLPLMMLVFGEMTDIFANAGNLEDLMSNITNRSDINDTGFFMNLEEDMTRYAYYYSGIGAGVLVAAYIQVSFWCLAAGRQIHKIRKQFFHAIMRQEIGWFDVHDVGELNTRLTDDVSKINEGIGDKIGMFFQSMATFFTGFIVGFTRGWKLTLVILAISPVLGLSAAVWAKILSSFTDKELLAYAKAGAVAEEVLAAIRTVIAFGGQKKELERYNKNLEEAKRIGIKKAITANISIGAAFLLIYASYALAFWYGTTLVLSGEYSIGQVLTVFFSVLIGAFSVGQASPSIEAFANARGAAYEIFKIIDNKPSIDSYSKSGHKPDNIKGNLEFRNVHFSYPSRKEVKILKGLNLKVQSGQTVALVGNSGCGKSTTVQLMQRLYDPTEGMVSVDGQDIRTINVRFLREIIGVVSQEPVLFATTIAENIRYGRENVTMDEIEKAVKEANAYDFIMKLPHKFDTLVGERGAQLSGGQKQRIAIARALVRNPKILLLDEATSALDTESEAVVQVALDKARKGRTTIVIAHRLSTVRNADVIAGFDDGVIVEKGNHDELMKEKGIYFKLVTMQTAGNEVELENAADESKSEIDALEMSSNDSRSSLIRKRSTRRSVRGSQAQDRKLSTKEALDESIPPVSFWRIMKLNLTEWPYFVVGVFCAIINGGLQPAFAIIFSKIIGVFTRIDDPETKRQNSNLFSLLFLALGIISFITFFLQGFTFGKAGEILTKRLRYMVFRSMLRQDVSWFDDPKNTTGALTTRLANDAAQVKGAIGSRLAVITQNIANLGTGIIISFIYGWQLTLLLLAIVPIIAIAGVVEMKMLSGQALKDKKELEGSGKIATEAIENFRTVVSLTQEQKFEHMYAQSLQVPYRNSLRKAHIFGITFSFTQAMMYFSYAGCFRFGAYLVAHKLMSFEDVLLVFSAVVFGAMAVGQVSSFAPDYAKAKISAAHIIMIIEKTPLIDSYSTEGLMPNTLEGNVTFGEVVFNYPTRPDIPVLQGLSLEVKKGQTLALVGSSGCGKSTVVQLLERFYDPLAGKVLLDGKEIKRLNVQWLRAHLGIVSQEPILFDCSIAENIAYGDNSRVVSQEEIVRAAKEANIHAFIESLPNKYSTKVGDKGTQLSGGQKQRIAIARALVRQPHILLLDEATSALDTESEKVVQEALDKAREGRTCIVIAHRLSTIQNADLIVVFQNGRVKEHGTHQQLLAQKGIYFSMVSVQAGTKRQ

[11] = CRL2098 osteosarcoma cell growth inhibition, synergistic combos for chromothripsis tumors, BGB or cisplatin IC20 combos (AID 1671454; in the data active means inhibition above about 80%;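 further: cells exposed for 96 h before readout; 0% = vehicle DMSO and 100% = killing by high DMSO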); conditions: CRL2098 osteosarcoma cells, drug combinations, stronger effect = higher value
[12] = HD-MB03 medulloblastoma cell growth inhibition, synergistic combos for chromothripsis tumors, BGB or cisplatin IC20 combos (AID 1671455; in the data active means inhibition above about 83%;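 further: 0% = vehicle DMSO and 100% = high DMSO as cytotoxic control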); conditions: HD-MB03 medulloblastoma cells, stronger effect = higher value
[13] = UWB1.289 ovarian carcinoma cell growth inhibition, synergistic combos for chromothripsis tumors, BGB or cisplatin combos (AID 1671456; in the data active means inhibition above about 80%;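 further: cells exposed to compound for four days; 0% = vehicle DMSO and 100% = killing by high DMSO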); conditions: UWB1.289 ovarian carcinoma cells, stronger effect = higher value
[14] = LFS_MB_2R medulloblastoma cell growth inhibition, synergistic combos for chromothripsis tumors, cisplatin combos (AID 1671457; in the data active means inhibition above about 80%;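 further: cells exposed to compound for four days before readout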); conditions: LFS_MB_2R medulloblastoma cells, stronger effect = higher value
[15] = UWB1.289_BRCA1 ovarian cancer growth, cell-based, BGB or cisplatin combinations (AID 1671459; in the data active means inhibition above about 80%); conditions: UWB1.289 BRCA1 ovarian carcinoma, drug combinations, stronger effect = higher value
[16] = human astrocyte viability loss, single and combined drugs, cytotoxicity control for chromothriptic childhood tumor combination screen, cell-based, BGB or cisplatin IC20 combos (AID 1671460; in the data active means inhibition above about 80%;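 further: cells exposed to compounds for 96 hours before viability readout; 0% = vehicle and 100% = killing control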); conditions: Human astrocytes, drug combinations, stronger effect = higher value

## CCN(CC)CCOc1ccc(C(=C(Cl)c2ccccc2)c2ccccc2)cc1
[1]
  luciferase signal: 68 AU (inactive)

## COc1cccc2c1C(=O)c1c(O)c3c(c(O)c1C2=O)C[C@@](O)(C(=O)CO)C[C@@H]3O[C@H]1C[C@H](N)[C@@H](O)[C@H](C)O1
[2]
  AC50: 833 nM (active)
[3]
  AC50: 833 nM (active)
[4]
  AC50: 1180 nM (active)
[5]
  AC50: 4180 nM (active)
[6]
  AC50: 2350 nM (active)
[7]
  SSMD: -16.4
  cell count: 7260
  plate-normalised HSF1 focus index: 0.155 (active)
[1]
  luciferase signal: 20 AU (inactive)

## COc1cc([C@@H]2c3cc4c(cc3[C@@H](O[C@@H]3O[C@@H]5CO[C@@H](C)O[C@H]5[C@H](O)[C@H]3O)[C@H]3COC(=O)[C@H]23)OCO4)cc(OC)c1O
[8]
  outcome: inactive
[3]
  outcome: inactive
[5]
  outcome: inactive
[6]
  outcome: inactive
[9]
  fold fluorescence: 5.2 [at 85 µM] (inactive)
[7]
  SSMD: -0.198
  cell count: 6820
  plate-normalised HSF1 focus index: 0.99 (inactive)
[1]
  luciferase signal: 48 AU (inactive)

## CC(C)N=c1cc2n(-c3ccc(Cl)cc3)c3ccccc3nc-2cc1Nc1ccc(Cl)cc1
[10]
  fluorescence slope change: 72.8% (active)
[1]
  luciferase signal: 104 AU (inactive)
[11]; at 0.5 µM
  inhibition: -74.7% (inactive)
[11]; measured here: combination with BGB at IC20, at 0.5 µM
  inhibition: -58.6%
[11]; measured here: combination with cisplatin at IC20, at 0.5 µM
  inhibition: -130%
[12]; at 0.5 µM
  inhibition: -15.1% (inactive)
[12]; measured here: combo with BGB at IC20, at 0.5 µM
  inhibition: -15%
[12]; measured here: combo with cisplatin at IC20, at 0.5 µM
  inhibition: -18.6%
[13]; at 0.5 µM
  inhibition: -8.97% (inactive)
[13]; measured here: inhibition with BGB combination, at 0.05 µM
  inhibition: -17.6%
[13]; measured here: inhibition with cisplatin combination, at 0.05 µM
  inhibition: -17.6%
[14]; at 0.5 µM
  inhibition: -8.06% (inactive)
[14]; measured here: combination with cisplatin, at 0.5 µM
  inhibition: 1.44%
[14]; measured here: combination with cisplatin, at 5 µM
  inhibition: -0.801%
[15]; BGB combination, concentration series, at 5 µM
  inhibition: -7.22%
[15]; at 0.5 µM
  inhibition: -11.4% (inactive)
[15]; cisplatin combination, concentration series, at 5 µM
  inhibition: 14.7%
[16]; at 0.5 µM
  inhibition: -9.92% (inactive)
[16]; measured here: combo with BGB IC20, at 0.5 µM
  inhibition: 3.64%
[16]; measured here: combo with cisplatin IC20, at 0.5 µM
  inhibition: -24.8%

## CO/N=C(/C(=O)N[C@@H]1C(=O)N2C(C(=O)O)=C(COC(N)=O)CS[C@H]12)c1ccco1
[10]
  fluorescence slope change: -2.3% (inactive)

## CCCCC[C@H](O)/C=C/[C@H]1[C@H](O)CC(=O)[C@@H]1CCCCCCC(=O)O
[8]
  outcome: inactive
[2]
  outcome: inactive
[4]
  outcome: inactive
[5]
  outcome: inactive
[6]
  outcome: inactive

## CC[C@]1(O)CC2CN(CCc3c([nH]c4ccccc34)[C@@](C(=O)OC)(c3cc4c(cc3OC)N(C=O)[C@H]3[C@@](O)(C(=O)OC)[C@H](OC(C)=O)[C@]5(CC)C=CCN6CC[C@]43[C@@H]65)C2)C1 (stereo partly specified)
[7]
  SSMD: 1.41
  cell count: 6460
  plate-normalised HSF1 focus index: 1.08 (inactive)

## COCC1=C(C(=O)OC(C)OC(=O)OC(C)C)N2C(=O)[C@@H](NC(=O)/C(=N\OC)c3csc(N)n3)[C@H]2SC1 (stereo partly specified)
[1]
  luciferase signal: 40 AU (inactive)

## CC(=O)N1CCN(c2ccc(OC[C@H]3CO[C@](Cn4ccnc4)(c4ccc(Cl)cc4Cl)O3)cc2)CC1
[1]
  luciferase signal: 40 AU (inactive)

## CC(=O)SCC(Cc1ccccc1)C(=O)NCC(=O)OCc1ccccc1 (stereo unspecified)
[10]
  fluorescence slope change: 12.8% (inactive)
[2]
  AC50: 833 nM (active)
[3]
  outcome: inactive
[4]
  outcome: inactive
[6]
  outcome: inactive

## COc1cccc2c1C(=O)c1c(O)c3c(c(O)c1C2=O)C[C@@](O)(C(C)=O)C[C@@H]3OC1CC(N)C(O)C(C)O1 (stereo partly specified)
[10]
  fluorescence slope change: 95.8% (active)

## CN1CCN2c3ncccc3Cc3ccccc3C2C1 (stereo unspecified)
[8]
  outcome: inactive
[3]
  outcome: inactive
[4]
  outcome: inactive
[5]
  outcome: inactive
[6]
  outcome: inactive
